Test results reported in the supplement of paper PMC9334596.
Several values for one entry are separate records, joined by “and”; a condition that tells them apart may be missing. Identical values can stand only once. Whole data set: some 5,300 compounds, median “PER2::LUC luminescence relative to vehicle control” near 0.96, cut for the highest 2% near 1.3. The sample as a whole holds a higher share of the highest values than the screen did.

System: mPer2Luc MEF
Assay: PER2::LUC luminescence relative to vehicle control (fold of vehicle); higher = higher PER2::LUC reporter signal
Conditions: 10 µM
In short: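 In 384-well plates, ~3000 mPer2Luc reporter mouse embryonic fibroblasts per well were cultured in DMEM with 10% FBS at 37 °C and 5% CO2 for 48 h before compounds from commercial libraries were added at 10 μM. ONE-Glo luciferase readings were taken 24 h and 30 h after treatment. Each value is PER2::LUC luminescence given as fold of vehicle control.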

SMILES | PER2::LUC luminescence (time after treatment 24 h) | PER2::LUC luminescence (time after treatment 30 h)
C[C@H]1COC2(CCN(c3nc(=O)c4cc(C(F)(F)F)cc([N+](=O)[O-])c4s3)CC2)O1 (racemic) | 1.32 | 1.39
CC(=Cc1ccc(C(=O)O)cc1)c1ccc2c(c1)C(C)(C)CCC2(C)C | 1.66 | 1.52
CCCCCCCC/C=C/CCCCCCCCOP(=O)([O-])OCC[N+](C)(C)C | 1.02 | 0.935
CCCC(C(=O)O)c1c(C)nc2ccc(Cl)cc2c1-c1ccccc1 (configuration not stated) | 1.02 | 0.957
O=C(CS(=O)(=O)Cc1ccccc1)N1CCOCC1 | 0.841 | 0.781
O=C(/C=C/C=C/c1ccc2c(c1)OCO2)N1CCCCC1 | 1.5 | 1.42
CC(COc1ccc(/C=C/c2ccccc2)cc1)[N+](C)(C)C (configuration not stated) | 0.936 | 1.02
N[C@](CCCCB(O)O)(CCN1CCCCC1)C(=O)O | 1.07 | 1.08
O=C(Nc1ccccc1)c1ccccc1O | 1.27 | 1.08
COc1ccc(/C=C/C(=O)c2cc(O)ccc2O)cc1 | 0.754 | 0.827
CNC(=O)c1cc(Oc2ccc(NC(=O)c3cccc(C(F)(F)F)c3)cc2)ccn1 | 1.15 | 1.14
O=c1cc(-c2ccccc2O)oc2cc(O)ccc12 | 1.27 | 1.38
C#CCN(Cc1cc2c(=O)n(C)c(CN3CCN(C)CC3)nc2cc1Cl)c1ccc(C(=O)NCc2cccnc2)cc1 | 0.621 | 0.565
c1ccc2c(Cc3c[nH]c4ccccc34)c[nH]c2c1 | 0.956 and 0.816 | 1.02 and 0.84
CCCCOc1ccc(OCCCN2CCOCC2)cc1 | 1.12 | 1.18
NCC(O)c1ccc(O)c(O)c1 (configuration not stated) | 1.47 | 1.55
Cc1ccc(NC(=O)c2cccc(N(C)C)c2)cc1NC(=O)c1ccc(O)cc1 | 1.1 | 1.56
CC1(C)S[C@@H]2[C@H](NC(=O)COc3ccccc3)C(=O)N2[C@H]1C(=O)O | 1.09 | 1.56
CC(=O)Oc1ccc(O)cc1 | 0.907 | 1.01
O=C(NCC1(c2nc(-c3ccccc3)cs2)CCOCC1)c1cccc(-c2noc(C(F)(F)F)n2)c1 | 0.923 | 0.884
C[C@@H]1O[C@@H](OC[C@H]2O[C@@H](Oc3cc(O)c4c(=O)cc(-c5ccc(O)cc5)oc4c3)[C@H](O)[C@@H](O)[C@@H]2O)[C@H](O)[C@H](O)[C@H]1O | 0.948 | 0.927
COc1ccc2c(c1)OC/C(=C\c1ccc(OC)c(O)c1)C2=O | 0.879 | 0.794
NC(=O)c1ccccc1Nc1ccnc(Nc2cccc(O)c2)n1 | 0.392 | 0.446
CC(C)CCCC(C)C1CCC2C3CCC4CC(O)CCC4(C)C3CCC12C (configuration not stated) | 0.978 | 0.951
CC(C)=CC[C@@H](OC(=O)C=C(C)C)C1=CC(=O)c2c(O)ccc(O)c2C1=O | 1.03 | 1.03
COc1ccc(C(=O)c2ccccc2O)c(O)c1 | 1.02 | 1.04

SMILES | PER2::LUC luminescence (time after treatment 24 h) | PER2::LUC luminescence (time after treatment 30 h)
Nn1cc(Br)c(=O)[nH]c1=O | 0.972 | 0.954
C=CC(=O)c1ccc(CCCCCC)cc1 | 1.02 | 0.845
O=C(c1ccc2c(c1)OCO2)N1CCCCC1 | 1 | 0.843
COc1cc(O)c2c(=O)c(O)c(-c3ccccc3)oc2c1 | 0.99 | 1.06
Cc1cc(NC(=O)Nc2ccc3c(ccn3C)c2)sn1 | 1.59 | 1.52
O=C1C[C@@H](c2ccc(O)c(O)c2)Oc2cc(O)cc(O)c21 | 0.983 | 1.05
CO[C@H]1[C@H](OC(=O)c2ccc(C)[nH]2)[C@H](O)[C@@H](Oc2ccc3c(O)c(NC(=O)c4c[nH]c(C(=O)Nc5c(O)c6ccc(O[C@H]7OC(C)(C)[C@@H](OC)[C@H](OC(=O)c8ccc(C)[nH]8)[C@@H]7O)c(C)c6oc5=O)c4C)c(=O)oc3c2C)OC1(C)C | 1.1 | 1.13
Cc1cc(Br)c(O)c2ncccc12 | 1.19 | 0.958
O=C(O)c1ccc2nc(-c3cc(Cl)cc(Cl)c3)oc2c1 | 1.42 | 1.43
CN(C/C=C/c1ccccc1)Cc1cccc2ccccc12 | 0.5 | 0.535
CC[C@H](C)[C@@H]([C@@H](CC(=O)N1CCC[C@H]1[C@H](OC)[C@@H](C)C(=O)N[C@@H](Cc1ccccc1)c1nccs1)OC)N(C)C(=O)[C@@H](NC(=O)[C@@H](NC)C(C)C)C(C)C | 0.338 | 0.385
CCCCN1CCCC1CNC(=O)c1cc(C#N)c2ccccc2c1OC (configuration not stated) | 1 | 1.58
O=c1c(-c2ccc(O)cc2)coc2cc(O[C@@H]3O[C@H](CO)[C@@H](O)[C@H](O)[C@H]3O)ccc12 | 1.25 | 1.39
O=c1c(-c2ccc(O)cc2)coc2cc(O)ccc12 | 0.822 | 0.788
CCCCCCOc1ccccc1C(N)=O | 1.33 | 1.53
O=C(NCc1cccc(O)c1)c1cc2cc(F)ccc2[nH]1 | 0.948 | 0.986
N[C@@]1(C(=O)O)CN[C@@H](C(=O)O)C1 | 0.997 | 0.949
O=C(NCCN1CCOCC1)c1ccc(Cl)cc1 | 1.09 and 1.08 | 0.965 and 1.2
COc1cccc(NCC(O)Cn2c3ccc(Br)cc3c3cc(Br)ccc32)c1 (stereo in doubt) | 0.88 | 0.955
Cc1ccc(C(=O)Nc2ccc(S(=O)(=O)O)c3cc(S(=O)(=O)O)cc(S(=O)(=O)O)c23)cc1NC(=O)c1cccc(NC(=O)Nc2cccc(C(=O)Nc3cc(C(=O)Nc4ccc(S(=O)(=O)O)c5cc(S(=O)(=O)O)cc(S(=O)(=O)O)c45)ccc3C)c2)c1 | 0.964 and 0.875 | 0.981 and 0.97
Cc1cnc(-c2cnc(NCCNc3ccc(C#N)cn3)nc2-c2ccc(Cl)cc2Cl)[nH]1 | 1.56 | 1.06
C[n+]1ccc(C=Cc2ccc3ccccc3c2)cc1 | 0.908 | 1.07
CC1(C)S[C@@H]2[C@H](NC(=O)C(C(=O)O)c3ccccc3)C(=O)N2[C@H]1C(=O)O (some centres not stated) | 1.05 | 1.03
O=c1ccc2cc(O)c(O)cc2o1 | 0.867 | 0.732
C[C@@H](O)[C@H](NC(=O)c1ccc(C#Cc2ccc(CN3CCOCC3)cc2)cc1)C(=O)NO | 1.32 | 1.62
COc1ccc(-c2nc3cc(F)ccc3s2)cc1OC | 1.5 | 1.52

SMILES | PER2::LUC luminescence (time after treatment 24 h) | PER2::LUC luminescence (time after treatment 30 h)
Cc1cc(Nc2ccc(NC(=O)c3ccc(Nc4ccnc5ccccc45)cc3)cc2)nc(N)n1 | 0.945 | 1
C=C1/C(=C\C=C2/CCC[C@]3(C)[C@@H]([C@H](C)CC[C@@H](O)C(C)(C)O)CC[C@@H]23)C[C@@H](O)C[C@@H]1O | 0.999 | 0.835
O=C(/C=C/c1ccccc1)c1ccc(O)cc1 | 1.33 | 1.48
O=C(O)c1cc(N(Cc2ccccc2O)Cc2cc(O)ccc2O)ccc1O | 1.05 | 1.03
O=C(/C=C/c1ccc(O)cc1)c1ccc(O)cc1O | 1.24 | 1.41
NCC(O)c1ccc(O)c(O)c1 (racemic) | 1.04 | 1.12
NC(=O)c1ccc2nc(-c3ccc(Oc4ccc(Cl)cc4)cc3)[nH]c2c1 | 1.29 | 1.16
NC[C@@H](O)c1ccc(O)c(O)c1 | 1.26 | 1.04
O=C[C@H](O)[C@H](O)CO | 0.921 | 0.987
OCC1OC(O)CC(O)C1O (configuration not stated) | 1.15 | 0.973
COc1ccc2nc(/C=C/c3cccc([N+](=O)[O-])c3)n(-c3ccc(C(=O)O)cc3)c(=O)c2c1 | 1.05 | 1.01
O[C@@](Cc1ncc(CC2(C(F)(F)F)CC2)[nH]1)(c1ccc(-n2cccn2)cc1)C(F)(F)F | 0.966 | 0.921
NC(=O)C[n+]1cccc(C(=O)O)c1 | 1.18 | 1.08
O=c1c(O)c(-c2ccc(O)cc2)oc2cc(O)cc(O)c12 | 1.01 | 0.989
O=c1c(O)c(-c2ccccc2)oc2cc(O)cc(O)c12 | 1.24 | 1.34
COc1ccc2cc1Oc1ccc(cc1)C[C@@H]1c3cc(c(OC)cc3CCN1C)Oc1c(OC)c(OC)cc3c1[C@H](C2)N(C)CC3 | 0.674 | 0.713
CCOC(=O)[N-]c1c[n+](N2CCOCC2)no1 | 1.09 | 1.74
CN1CCC[C@@H]1c1cccnc1.Cc1ccc(C(=O)O[C@H](C(=O)O)[C@@H](OC(=O)c2ccc(C)cc2)C(=O)O)cc1 | 0.873 | 0.978
CCCCCCCCOC(=O)C=Cc1ccc(OC)cc1 | 1.04 | 1.09
COc1ccc2cc(CCC(C)=O)ccc2c1 | 1.75 | 1.7
O=c1c(O)c(-c2cc(O)c(O)c(O)c2)oc2cc(O)cc(O)c12 | 1.22 | 1.34
Cc1ccc2c(Nc3ccc(Cl)cc3)nccc2c1Nc1ncccc1-c1ncnc2nc[nH]c12 | 0.42 | 0.349
C[C@@H]1O[C@@H](OC[C@H]2O[C@@H](OCCc3ccc(O)c(O)c3)[C@H](O)[C@@H](O[C@@H]3O[C@@H](C)[C@H](O)[C@@H](O)[C@H]3O)[C@@H]2OC(=O)/C=C/c2ccc(O)c(O)c2)[C@H](O)[C@H](O)[C@H]1O | 1.09 | 0.982
N#Cc1cccc2sc(C(=O)N=C(N)N)cc12 | 1.02 | 1.08
c1ccc(-c2ccc(C(c3ccccc3)n3ccnc3)cc2)cc1 (configuration not stated) | 1.45 | 1.32
C[C@@H](Nc1cc(NS(=O)(=O)N2CCC2)nc(SCc2cccc(F)c2F)n1)[C@@H](O)CO | 1.03 | 1

SMILES | PER2::LUC luminescence (time after treatment 24 h) | PER2::LUC luminescence (time after treatment 30 h)
Nc1ncnc2c1c(-c1ccc(Oc3ccccc3)cc1)nn2[C@@H]1CCCNC1 | 0.544 | 0.62
OC[C@H]1O[C@@H](O[C@@H]2OC=C[C@H]3[C@H](O)[C@@H]4O[C@]4(CO)[C@@H]23)[C@H](O)[C@@H](O)[C@@H]1O | 1.04 | 1
Cc1ccccc1-n1c([C@H](C)Nc2nc(N)nc3nc[nH]c23)nc2cccc(C)c2c1=O | 0.801 | 0.66
CC1=CC[C@@]2(C)CC[C@@](O)(C(C)C)[C@@H]2[C@@H](OC(=O)c2ccc(O)cc2)C1 | 1.08 | 1.15
FC(F)(F)c1cccc(-c2noc(-c3cc(-c4ccccc4)c(C(F)(F)F)s3)n2)c1 | 1.17 | 1.14
CC(Oc1ccc(Oc2cnc3ccc(Cl)cc3n2)cc1)C(=O)O (configuration not stated) | 1.14 | 1.05
CC[C@H]1OC(=O)C[C@@H](O)[C@H](C)[C@@H](O[C@@H]2O[C@H](C)[C@@H](O)[C@H](N(C)C)[C@H]2O)[C@@H](CCN2CCCCC2)C[C@@H](C)C(=O)/C=C/C(C)=C/[C@@H]1CN1CCCCC1 | 0.885 | 0.882
CNC(=O)c1cc(Oc2ccc(NC(=O)Nc3ccc(Cl)c(C(F)(F)F)c3)c(F)c2)ccn1 | 0.831 and 0.772 | 0.697 and 0.731
Nc1nc(=O)c2c([nH]1)NCC(CNc1ccc(C(=O)N[C@@H](CCC(=O)O)C(=O)O)cc1)=N2 | 1.06 | 0.985
CC[N+]1(C)C2CCC1CC(OC(=O)C1CCC(C(=O)OC3CC4CCC(C3)[N+]4(C)CC)(c3ccccc3)c3ccccc31)C2 (configuration not stated) | 0.898 | 0.961
O=C(O)c1cc(=O)c2cc(Cl)ccc2[nH]1 | 0.977 | 0.883
CC(C)Cc1ccc([C@@H](C)C(=O)O)cc1 | 0.974 | 0.981
COc1cc(O)c(C(=O)/C=C/c2ccc(OC)c(O)c2)c(OC)c1 | 1.08 | 1
Cc1cccn2c(=O)c(C=C(C#N)c3nc4ccccc4s3)c(Oc3ccc(F)cc3)nc12 | 0.941 | 0.942
O=c1cc(-c2ccc(O)cc2)oc2cc(O)cc(O)c12 | 0.595 | 0.545
CC1=C(/C=C/C(C)=C/C=C/C(C)=C/C(=O)O)C(C)(C)CCC1O (configuration not stated) | 0.928 | 1.06
CCC[C@@H]1C[C@@H](C(=O)N[C@@H]([C@H]2O[C@H](SC)[C@H](O)[C@@H](O)[C@H]2O)[C@H](C)Cl)N(C)C1 | 1.08 | 1.93
C[C@@H](NC(=O)c1cc(C(=O)N[C@@H](Cc2ccccc2)[C@H](O)CNC2CC2)cc(N(C)S(C)(=O)=O)c1)c1ccccc1 | 1.01 | 1.09
C[n+]1cc(NC(=O)c2cccc(C(=O)Nc3cc4ccccc4[n+](C)c3)n2)cc2ccccc21 | 0.697 | 0.604
COC(=O)N[C@H](C(=O)NNC[C@H](O)[C@H](Cc1ccccc1)NC(=O)[C@@H](NC(=O)OC)C(C)(C)C)C(C)(C)C | 0.974 | 0.963
O=C(O)c1ccccc1 | 0.918 | 0.766
CC(=O)Nc1ccc(NC(=S)NC(=O)c2ccc(C(C)(C)C)cc2)cc1 | 0.812 | 0.973
O=C(Oc1ccccc1C(=O)O)c1ccccc1O | 1.15 and 0.613 | 1.16 and 0.995
